# Measured values as given in ChEMBL document CHEMBL2218924, “A broad activity screen in support of a chemogenomic map for kinase signalling research and drug discovery” (Biochem J, 2013).
# Experiments:
# [1] = biological target: Tyrosine-protein kinase SYK (Homo sapiens) (UniProt P43405); conditions: at 10 µM
# [2] = biological target: T1, Mitogen-activated protein kinase kinase kinase 7 (Homo sapiens) (UniProt O43318); conditions: at 1 µM
# T1 sequence (whole entry): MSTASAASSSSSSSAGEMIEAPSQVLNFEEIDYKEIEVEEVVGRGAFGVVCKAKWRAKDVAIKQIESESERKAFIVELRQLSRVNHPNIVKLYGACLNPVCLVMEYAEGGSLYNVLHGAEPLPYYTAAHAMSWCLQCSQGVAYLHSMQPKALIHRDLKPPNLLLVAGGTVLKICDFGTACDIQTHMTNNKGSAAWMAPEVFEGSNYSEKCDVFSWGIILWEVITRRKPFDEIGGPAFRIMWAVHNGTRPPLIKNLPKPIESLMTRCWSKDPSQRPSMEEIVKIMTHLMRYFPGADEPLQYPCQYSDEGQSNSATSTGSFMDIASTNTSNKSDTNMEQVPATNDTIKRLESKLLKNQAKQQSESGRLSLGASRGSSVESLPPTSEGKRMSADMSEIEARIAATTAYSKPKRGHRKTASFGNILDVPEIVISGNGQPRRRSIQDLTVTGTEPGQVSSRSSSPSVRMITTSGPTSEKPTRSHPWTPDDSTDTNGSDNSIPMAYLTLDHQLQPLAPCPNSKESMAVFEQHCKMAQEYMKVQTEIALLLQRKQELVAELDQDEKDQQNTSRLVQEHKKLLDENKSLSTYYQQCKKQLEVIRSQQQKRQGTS
# [3] = biological target: T1, Mitogen-activated protein kinase kinase kinase 7 (Homo sapiens); conditions: at 10 µM
# [4] = biological target: T2, Serine/threonine-protein kinase TAO1 (Homo sapiens) (UniProt Q7L7X3); conditions: at 1 µM
# T2 sequence (whole entry): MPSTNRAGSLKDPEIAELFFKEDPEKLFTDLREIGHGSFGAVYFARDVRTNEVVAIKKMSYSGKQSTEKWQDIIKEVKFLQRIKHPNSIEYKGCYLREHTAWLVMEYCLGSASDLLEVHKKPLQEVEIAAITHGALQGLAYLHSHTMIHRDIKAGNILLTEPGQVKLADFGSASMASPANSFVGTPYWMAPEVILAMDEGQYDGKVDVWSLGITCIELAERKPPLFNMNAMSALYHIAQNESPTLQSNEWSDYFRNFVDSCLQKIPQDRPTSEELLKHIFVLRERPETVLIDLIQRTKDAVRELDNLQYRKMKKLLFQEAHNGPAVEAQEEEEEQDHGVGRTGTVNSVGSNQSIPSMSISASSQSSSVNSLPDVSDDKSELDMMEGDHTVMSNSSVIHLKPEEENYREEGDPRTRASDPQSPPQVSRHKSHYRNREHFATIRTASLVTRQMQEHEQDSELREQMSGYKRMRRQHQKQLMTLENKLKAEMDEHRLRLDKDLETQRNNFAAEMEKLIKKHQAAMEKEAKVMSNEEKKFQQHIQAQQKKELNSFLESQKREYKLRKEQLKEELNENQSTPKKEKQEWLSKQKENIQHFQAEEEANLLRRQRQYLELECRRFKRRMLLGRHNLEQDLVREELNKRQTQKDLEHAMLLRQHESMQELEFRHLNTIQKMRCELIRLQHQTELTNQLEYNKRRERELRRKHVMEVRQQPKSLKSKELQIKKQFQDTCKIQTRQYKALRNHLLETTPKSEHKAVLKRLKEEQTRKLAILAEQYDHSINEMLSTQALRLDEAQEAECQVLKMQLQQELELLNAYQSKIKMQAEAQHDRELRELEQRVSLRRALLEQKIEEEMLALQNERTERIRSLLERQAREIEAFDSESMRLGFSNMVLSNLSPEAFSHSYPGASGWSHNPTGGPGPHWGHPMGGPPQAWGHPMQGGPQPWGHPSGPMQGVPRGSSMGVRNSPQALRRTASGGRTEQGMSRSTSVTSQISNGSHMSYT
# [5] = biological target: T2, Serine/threonine-protein kinase TAO1 (Homo sapiens); conditions: at 10 µM
# [6] = biological target: T3, Serine/threonine-protein kinase TAO2 (Homo sapiens) (UniProt Q9UL54); conditions: at 1 µM
# T3 sequence (whole entry): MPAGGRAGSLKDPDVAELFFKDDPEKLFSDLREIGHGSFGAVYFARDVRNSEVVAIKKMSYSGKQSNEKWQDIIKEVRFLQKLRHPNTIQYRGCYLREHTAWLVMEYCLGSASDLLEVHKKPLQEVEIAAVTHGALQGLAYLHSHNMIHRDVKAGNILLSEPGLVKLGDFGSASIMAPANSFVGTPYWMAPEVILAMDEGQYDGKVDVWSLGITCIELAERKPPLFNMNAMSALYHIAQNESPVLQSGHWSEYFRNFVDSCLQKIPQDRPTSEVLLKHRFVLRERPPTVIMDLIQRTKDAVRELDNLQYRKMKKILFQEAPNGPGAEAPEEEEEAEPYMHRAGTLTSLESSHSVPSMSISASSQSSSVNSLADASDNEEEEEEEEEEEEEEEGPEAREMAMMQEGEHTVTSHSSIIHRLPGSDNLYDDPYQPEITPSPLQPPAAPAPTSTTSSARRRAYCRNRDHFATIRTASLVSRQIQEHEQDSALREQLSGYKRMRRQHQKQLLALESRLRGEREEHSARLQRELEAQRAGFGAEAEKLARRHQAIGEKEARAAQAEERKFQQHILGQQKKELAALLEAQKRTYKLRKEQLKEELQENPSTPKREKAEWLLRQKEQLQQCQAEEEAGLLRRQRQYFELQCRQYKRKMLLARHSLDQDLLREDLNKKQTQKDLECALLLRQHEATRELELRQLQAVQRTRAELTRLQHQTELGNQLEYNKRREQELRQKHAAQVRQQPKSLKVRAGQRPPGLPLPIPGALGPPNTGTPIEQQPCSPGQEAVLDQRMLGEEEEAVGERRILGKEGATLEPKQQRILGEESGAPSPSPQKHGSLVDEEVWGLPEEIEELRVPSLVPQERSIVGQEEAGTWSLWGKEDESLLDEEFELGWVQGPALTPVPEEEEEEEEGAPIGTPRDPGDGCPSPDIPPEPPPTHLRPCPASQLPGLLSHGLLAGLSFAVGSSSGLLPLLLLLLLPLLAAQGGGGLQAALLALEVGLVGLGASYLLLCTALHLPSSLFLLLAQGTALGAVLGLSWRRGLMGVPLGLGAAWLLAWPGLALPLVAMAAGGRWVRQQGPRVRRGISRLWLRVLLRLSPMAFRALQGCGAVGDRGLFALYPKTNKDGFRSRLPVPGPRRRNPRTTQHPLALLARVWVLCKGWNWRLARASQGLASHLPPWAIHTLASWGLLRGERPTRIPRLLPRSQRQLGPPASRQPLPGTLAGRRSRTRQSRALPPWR
# [7] = biological target: T3, Serine/threonine-protein kinase TAO2 (Homo sapiens); conditions: at 10 µM
# [8] = biological target: T4, Serine/threonine-protein kinase TAO3 (Homo sapiens) (UniProt Q9H2K8); conditions: at 1 µM
# T4 sequence (whole entry): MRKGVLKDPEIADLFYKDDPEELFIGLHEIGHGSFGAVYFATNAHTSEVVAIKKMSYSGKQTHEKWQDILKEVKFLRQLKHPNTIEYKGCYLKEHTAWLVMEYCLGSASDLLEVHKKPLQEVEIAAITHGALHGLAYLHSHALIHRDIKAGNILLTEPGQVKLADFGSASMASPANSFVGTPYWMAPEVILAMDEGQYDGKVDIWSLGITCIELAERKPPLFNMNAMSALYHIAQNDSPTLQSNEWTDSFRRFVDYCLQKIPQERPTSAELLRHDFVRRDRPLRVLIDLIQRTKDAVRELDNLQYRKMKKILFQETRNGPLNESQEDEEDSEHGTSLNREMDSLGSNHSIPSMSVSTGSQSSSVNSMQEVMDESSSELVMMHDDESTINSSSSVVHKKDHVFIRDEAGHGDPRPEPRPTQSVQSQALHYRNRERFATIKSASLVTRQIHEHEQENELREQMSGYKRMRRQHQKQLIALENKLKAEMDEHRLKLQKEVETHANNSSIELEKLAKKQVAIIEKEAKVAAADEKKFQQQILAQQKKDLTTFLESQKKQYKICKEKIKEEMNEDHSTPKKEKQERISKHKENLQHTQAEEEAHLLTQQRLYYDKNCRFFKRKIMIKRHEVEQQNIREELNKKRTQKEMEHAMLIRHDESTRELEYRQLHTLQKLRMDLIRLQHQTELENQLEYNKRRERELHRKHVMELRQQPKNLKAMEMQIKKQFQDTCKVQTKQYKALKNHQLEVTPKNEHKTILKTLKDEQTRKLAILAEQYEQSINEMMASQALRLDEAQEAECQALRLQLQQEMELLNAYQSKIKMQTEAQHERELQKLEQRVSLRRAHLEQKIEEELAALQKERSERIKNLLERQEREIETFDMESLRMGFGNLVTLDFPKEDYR
# [9] = biological target: T4, Serine/threonine-protein kinase TAO3 (Homo sapiens); conditions: at 10 µM
# [10] = biological target: T5, Serine/threonine-protein kinase TBK1 (Homo sapiens) (UniProt Q9UHD2); conditions: at 1 µM
# T5 sequence (whole entry): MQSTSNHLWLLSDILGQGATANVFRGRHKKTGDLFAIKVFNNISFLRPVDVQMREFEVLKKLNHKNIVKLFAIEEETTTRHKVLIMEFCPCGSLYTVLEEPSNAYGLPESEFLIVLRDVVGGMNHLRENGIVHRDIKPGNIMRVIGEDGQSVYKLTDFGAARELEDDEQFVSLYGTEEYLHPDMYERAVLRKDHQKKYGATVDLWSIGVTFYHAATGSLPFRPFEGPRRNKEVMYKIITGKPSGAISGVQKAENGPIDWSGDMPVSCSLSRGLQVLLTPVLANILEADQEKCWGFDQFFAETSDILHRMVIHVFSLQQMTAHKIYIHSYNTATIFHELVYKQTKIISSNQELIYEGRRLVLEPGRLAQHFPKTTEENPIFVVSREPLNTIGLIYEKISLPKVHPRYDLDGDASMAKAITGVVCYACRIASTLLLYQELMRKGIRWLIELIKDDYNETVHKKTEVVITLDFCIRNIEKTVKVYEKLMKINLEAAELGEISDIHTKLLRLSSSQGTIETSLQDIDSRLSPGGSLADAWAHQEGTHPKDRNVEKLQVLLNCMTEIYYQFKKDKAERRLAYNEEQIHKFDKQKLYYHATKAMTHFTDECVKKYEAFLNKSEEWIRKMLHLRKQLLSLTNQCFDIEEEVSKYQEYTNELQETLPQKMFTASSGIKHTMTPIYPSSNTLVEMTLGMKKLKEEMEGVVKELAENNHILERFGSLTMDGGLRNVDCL
smiles,measurement,setting,value
O=c1c2ccccc2[nH]c(=S)n1CCN1CCC(=C(c2ccc(F)cc2)c2ccc(F)cc2)CC1,residual activity,[1],68%
same,residual activity,[2],97%
same,residual activity,[3],83%
same,residual activity,[4],109%
same,residual activity,[5],88%
same,residual activity,[6],107%
same,residual activity,[7],79%
same,residual activity,[8],109%
same,residual activity,[9],86%
same,residual activity,[10],91%
